# PubChem BioAssay (NCATS)
# Inconclusive results are not listed. Where a call stands in place of a potency, no number is given. The source made the active and inactive calls. Unless noted, calls come from the whole dose curve.
# Assay: S16 Schwann cell PMP22 intronic element beta-lactamase assay (AID 624044); note: nearly all actives have a fitted effect of over 15% in size
# Details: S16 rat Schwann cells, PMP22 element beta-lactamase FRET, 24 h; series mostly up to 38.3 µM
# Outline: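 Rat S16 Schwann cells with beta-Lac driven by a PMP22 intronic element, compound-treated 24 h at 37 °C. LiveBLAzer FRET B/G read: 460 nm normalized to potassium clavulanate vs DMSO; 535 nm FRET as viability; concentration-effect curves classified.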
# Potency is the fitted concentration of half-maximal effect.
row,Compound,Potency
1,O=C(O)c1nn(Cc2ccc(Cl)cc2Cl)c2ccccc12,inactive
2,C[C@]12C=CC(=O)C=C1CC[C@@H]1[C@@H]2CC[C@@]2(C)[C@H]1CC[C@]2(C)O,inactive
3,CCCCCCCCCCCCCCCC[n+]1ccccc1,12.6 µM (active)
4,CC(C)NCC(O)c1ccc(N)c(C#N)c1 (stereo not drawn),inactive
5,Clc1ccc(CO/N=C(\Cn2ccnc2)c2ccc(Cl)cc2Cl)c(Cl)c1,inactive
6,NC(=O)OCCCc1ccccc1,inactive
7,CCC1(CC)C(=O)NC(=O)NC1=O,inactive
8,CN1C(=O)CN=C(c2ccccc2)c2cc([N+](=O)[O-])ccc21,inactive
9,NC(N)=NN=C(/C=C/c1ccc([N+](=O)[O-])o1)/C=C/c1ccc([N+](=O)[O-])o1,9.99 µM (active)
10,CC(Cc1ccccc1)NCc1ccccc1Cl (stereo not drawn),inactive

# Assay: HTS Assay for Allosteric Antagonists of the Human D2 Dopamine Receptor: Hit Validation in HTRF (AID 624455; active = well fitted inhibition curve with a large enough effect;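 note: stable D1 dopamine receptor cell line scored for blocking the D1 response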)
# Details: Cells stably expressing D1 dopamine receptor, inhibition mode; series mostly up to 46.1 µM
# Source text: Dopamine receptors (DARs) are involved in the etiology and/or therapy of a number of neuropsychiatric and endocrine disorders. For instance, all receptor-based antiparkinsonian drugs work via stimulating the D2 DAR subtype whereas all FDA-approved antipsychotic agents are antagonists of this receptor. […] There are three different types of allosteric modulators that we are seeking, two of which will stimulate or augment receptor signaling, allosteric agonists and potentiators, while the third, allosteric antagonists, will attenuate receptor signaling. The present primary screening assay measures compound antagonism after an EC80 addition of dopamine by tracking calcium flux in a […], inducible Hek293 Trex D2 cell line. This assay measures activity of the hits in the D1 HTRF assay.
# NIH Chemical Genomics Center [NCGC]
# NIH Molecular Libraries Probe Centers Network [MLPCN]
# Assay Submitter (PI): David Sibley
# Cells stably expressing the D1 dopamine receptor will be run in an HTRF assay and compounds will be examined for the ability to inhibit the D1 mediated response.
row,Compound,Potency
1,O=C(O)c1nn(Cc2ccc(Cl)cc2Cl)c2ccccc12,inactive
2,NC(=O)CN1CCCC1=O,inactive
3,CN1C[C@H](C(=O)N[C@]2(C)O[C@@]3(O)[C@@H]4CCCN4C(=O)[C@H](Cc4ccccc4)N3C2=O)C[C@@H]2c3cccc4[nH]cc(c34)C[C@H]21,0.082 µM (active)
